Growth data for 26 molecules are collected here from PubChem BioAssay (NCI).

Assay in all cases: NCI-60 one-dose screen, 48 h (100 = growth as untreated, 0 = no growth, -100 = all killed)
Assay [1] has as its system NCI-H23 lung. Conditions: 10 µM unless noted.
Assay [2] concerns NCI-H226 lung. Conditions: 10 µM unless noted.
Assay [3] has as its system NCI-H322M lung. Conditions: 10 µM unless noted.
The subject of assay [4] is HOP-62 NSCLC. Conditions: 10 µM unless noted.
Assay [5] deals with NCI-H460 lung. Conditions: 10 µM unless noted.
For assay [6], the system named is HOP-92 NSCLC. Conditions: 10 µM unless noted.
Assay [7] concerns NCI-H522 lung. Conditions: 10 µM.
Assay [8] relates to 786-0 renal. Conditions: 10 µM unless noted.
Assay [9] concerns COLO 205 colon. The following applies: 10 µM unless noted.
The test system of assay [10] is A549/ATCC NSCLC. The following applies: 10 µM unless noted.

The structures appear in SMILES notation. Compounds without any hit were thinned out: in the full panel of roughly 83,000, 20% have a hit.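 Single-dose data. Exposure time 48 hours. Values below 10 considered active.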 Values without a mark were called inactive. Calls of active or inactive are those of the source.

As to `O=C1/C(=C/c2ccccc2O)C(=S)SN1Cc1ccco1`, the growth in assay [1] is 105%; in [2], 103%; in [3], 90.3%; in assay [4] it was 92.7%; in assay [5], 106%; in assay [6] it was 97.7%. Besides, the growth in assay [7] was 83.2%; in assay [8], 103%; in assay [9] it was 113%.

On to `CCCn1c(N)c(C(=O)CNc2ccc(I)cc2)c(=O)[nH]c1=O`, for which the growth in assay [1] is 89.8%; in [2] it was 62.7%; in [3], 62%; in [4], 54.9%; in [5] it was 28.6%; in [6], 95.4%. The growth was 50.9% in assay [7], 47.1% in assay [8] and 75.5% in [9].

Turning to `O=Nc1c2cccnc2n2nnc3ccc(Cl)cc3c12`, the growth is 66.4% in assay [1]; 85.9% in assay [2]; 107% in [3]; 115% in [4]; 27.7% in assay [5]; -40.5% (active) in [6]. The growth in assay [7] is -71.5% (active); in [8], 59%; in assay [9] it was -5.58% (active).

Regarding `CC(=O)Nc1cc(C(c2ccccc2)c2ccccc2)cc(C(c2ccccc2)c2ccccc2)c1C`, the growth in assay [1] was 60%; in assay [2], 55.6%; in [3], 81.7%; in [4], 8.81% (active); in assay [5], 55.4%; in [6] it was 41.4%. In addition, the growth in [7] was 45.6%; in assay [8], 63.6%; in [9], 64.3%.

Take `COc1ccc2c(c1)C(=Nc1cc(OC)c(OC)c(OC)c1)C(=O)N2`: the growth in assay [1] is 96.6%; in assay [2] it was 97.1%; in assay [3], 108%; in assay [4] it was 36.1%; in assay [5] it was 116%; in [6], 56.8%. Also, the growth in [7] is 89.9%; in assay [8], 104%; in assay [9], 92.5%.

On to `COc1cccc2c1C(=O)c1c(O)c3c(c(O)c1C2=O)C[C@@](O)(C(C)=O)C[C@@H]3O[C@H]1C[C@H](N)[C@H](O)[C@H](C)O1`, for which the growth in assay [1] was -67.3% (active); in assay [2] it was -33.1% (active); in [3] it was -19.9% (active); in assay [4], -50.2% (active); in [5], -3.01% (active); in assay [6] it was -28% (active). In addition, the growth in [7] was -89.3% (active); in assay [8], -9.97% (active); in [9] it was -85.8% (active).

For `c1ccc(N2c3nc4ccccc4cc3Sc3cc4ccccc4nc32)nc1`, the growth is 93.7% in [1]; 84.9% in [2]; 83.6% in assay [3]; 90.8% in assay [4]; 111% in assay [5]; 39% in assay [6]. Besides, the growth in assay [7] is 98.1%; in assay [8], 92.9%; in assay [9] it was 141%.

`C(=C1c2ccccc2-c2ccccc21)c1ccncc1`: the growth was 58.5% in [1]; 86.8% in [2]; 80.1% in assay [3]; 56.3% in assay [4]; 33.7% in assay [5]; 55.9% in [6]. The growth is 49.1% in assay [10], 58.2% in assay [8] and 49.4% in assay [9].

In the case of `O=C(COc1cccc(/C=C2\Cc3ccccc3C2=O)c1)c1ccc(Cl)cc1`, the growth in assay [1] was 96.1%; in assay [2], 105%; in [3], 131%; in assay [4] it was 98%; in assay [5], 117%; in assay [6] it was 86.6%. For the same molecule, the results for the growth in [7], in [8] and in assay [9] were 81.1%, 97.8% and 142%, respectively.

As to `CCOC(=O)c1sc(NC(=O)COc2ccc(/C=C3\CCc4cc(OC)ccc4C3=O)cc2)nc1C`, the growth was 96.6% in assay [1]; 92.2% in assay [2]; 96.5% in assay [3]; 103% in assay [4]; 111% in assay [5]; 106% in assay [6]. Moreover, the results for the growth in [7], in assay [8] and in assay [9] were -2.75% (active), 90.7% and 137%, respectively.

As for `Cc1ncc(C(=O)Nc2ccc(CN3CCN(C)CC3)c(C(F)(F)F)c2)cc1C#Cc1cncc2ncccc12`, the growth in assay [1] was 45.7%; in [2], 46.7%; in assay [3], 51%; in assay [4], 59.4%; in assay [5], 61%; in assay [6], 60.3%. The growth in assay [7] was 86.5%; in assay [8], -85.8% (active); in assay [9], 32.2%.

As for `O=C(COc1cccc(/C=C2\Oc3ccc4ccccc4c3C2=O)c1)c1ccc([N+](=O)[O-])cc1`, the growth was 93.8% in assay [1]; 85.8% in [2]; 106% in assay [3]; 87.6% in [4]; 100% in [5]; 81.2% in [6]. Also, the growth was 35.8% in assay [7], 103% in assay [8] and 114% in [9].

Turning to `O=C1C=CC(=O)N1c1ccccn1`, the growth in assay [1] was 102%; in assay [2], 108%; in [3], 110%; in assay [4] it was 113%; in assay [5], 106%; in [6], 104%. Moreover, the growth was 96.9% in [10], 105% in assay [8] and 112% in assay [9].

Take `O=CN1N=C(c2ccc(Nc3ccnc4cc(Cl)ccc34)cc2)CC1c1ccc(Cl)cc1` (centres undefined): the growth in assay [1] was 39.2%; in assay [2] it was 52.6%; in assay [3], 44.1%; in assay [4], 33.8%; in assay [5], 6.99% (active); in assay [6] it was 49.5%. The growth in [7] was 26.9%; in assay [8] it was 27.9%; in assay [9] it was 12.1%.

With `O=C(O)C1CCN(S(=O)(=O)c2ccc(-c3ccccc3)cc2)CC1`, the growth was 98.3% in assay [1]; 90.6% in assay [2]; 124% in assay [3]; 112% in assay [4]; 112% in assay [5]; 90.8% in assay [6]. Moreover, the growth in assay [7] is 92.9%; in [8], 103%; in [9], 111%.

Take `COc1cnc2c(c1)C(=O)c1c-2n(CCCN2CCC(O)CC2)c(=O)c2cc(F)ccc12`: the growth in [1] was -19.9% (active); in assay [2], -83.7% (active); in assay [3], -3.95% (active); in assay [4] it was -20.8% (active); in assay [5], -44.5% (active); in assay [6] it was -7.92% (active). Moreover, the growth is -77.5% (active) in assay [10], -45.9% (active) in assay [8] and -10.9% (active) in assay [9].

As to `CCN(CC)c1ccc(/C=C/C(=O)c2cccc(NS(C)(=O)=O)c2)cc1`, the growth in assay [1] is 18.7%; in assay [2] it was 43.1%; in assay [3], 89%; in [4], 42.6%; in assay [5], 42.3%; in [6], 19.9%. In addition, the growth in [7] was 4.67% (active); in assay [8], 32.3%; in [9] it was 62.3%.

Regarding `CCOC(=O)c1sc(NC(=O)COc2cccc(/C=C3\Cc4ccc(Cl)cc4C3=O)c2)nc1C`, the growth in [1] was 93.1%; in [2], 95.4%; in assay [3], 130%; in [4], 107%; in assay [5], 103%; in assay [6], 96.7%. Besides, the growth in [10] is 107%; in assay [8], 99.5%; in assay [9], 116%.

Consider `CN1CCN(CCCOc2ccc3ncnc(Nc4ccc(OCc5cccc(F)c5)c(Cl)c4)c3c2)CC1`, for which the growth is 54.9% in assay [1]; 88.8% in assay [2]; -9.88% (active) in assay [3]; 19.7% in assay [4]; -68.9% (active) in assay [5]; 35% in assay [6]. Besides, the growth in assay [7] was -43.4% (active); in assay [8] it was -86.6% (active); in [9] it was -46.5% (active).

On to `O=C(Nc1nc(-c2ccc(Cl)cc2)cs1)c1cc(-c2ccc(Br)cc2)nc2ccc(Cl)cc12`, for which the growth is 33.5% in assay [1]; 71.2% in [2]; 92.1% in assay [3]; 37.2% in assay [4]; 108% in assay [5]; 5.28% (active) in assay [6]. Moreover, the results for the growth in assay [7], in assay [8] and in assay [9] were 75.3%, 43% and 89.1%, respectively.

As to `NS(=O)(=O)N(c1cc(C(F)(F)F)cc(C(F)(F)F)c1)C1CCN(Cc2ccc(C(F)(F)F)cc2)CC1`, the growth in assay [1] was 9.79% (active); in assay [2], 78.1%; in assay [3], 45.1%; in assay [4], 30.2%; in assay [5], 5.71% (active); in assay [6] it was 7.48% (active). The growth in assay [7] was -23.3% (active); in assay [8] it was 42.3%; in assay [9] it was -59.8% (active).

With `NS(=O)(=O)c1cc2c(cc1Cl)NC=NS2(=O)=O`, the growth in assay [1] was 109%; in [2], 99%; in [3], 98.5%; in [4], 98.5%; in assay [5] it was 110%; in [6], 106%. The results for the growth in assay [7], in assay [8] and in assay [9] were 91.4%, 98.9% and 110%, respectively.

Regarding `COc1ccc(CNC(=O)c2c(C)n([O-])c3cc(F)c(F)cc3[n+]2=O)cc1`, the growth in assay [1] is 41.9%; in assay [2] it was 99.6%; in assay [3] it was 97.1%; in assay [4], 107%; in [5], 97.2%; in assay [6], 89.1%. For the same molecule, the growth in assay [7] was 77.9%; in assay [8] it was 92.9%; in assay [9] it was 131%.

In the case of `C[C@H]1O[C@@H](O[C@H]2[C@@H](O)C[C@H](O[C@H]3[C@@H](O)C[C@H](O[C@H]4CC[C@]5(C)C6CC[C@]7(C)[C@@H](C8=CC(=O)OC8)CC[C@]7(O)C6CC[C@@H]5C4)O[C@@H]3C)O[C@@H]2C)C[C@H](O)[C@@H]1O` (some centres undefined), the growth in [1] was -47.5% (active); in [2], -100% (active); in assay [3] it was -84.9% (active); in [4], -100% (active); in assay [5], -97.3% (active); in assay [6], -29.3% (active). Besides, the growth in assay [7] is -65% (active); in [8] it was -93.4% (active); in assay [9], -92.6% (active).

Take `COc1ccc(/C=C/C(=O)c2cccc(NS(C)(=O)=O)c2)cc1`: the growth in [1] is 69.6%; in [2], 85.7%; in [3] it was 92.2%; in [4], 90.2%; in [5] it was 96.4%; in [6], 60.5%. In addition, the growth in [7] is 66.5%; in [8] it was 75.7%; in [9] it was 102%.

With `O=C(Nc1ccc(Cl)cc1)Nc1ccccc1CNc1nc(Nc2ccc(OCCN3CCCC3)cc2)ncc1Cl`, the growth in assay [1] is 33.5%; in [2] it was 97%; in assay [3], 101%; in assay [4], 82.2%; in assay [5], -77.7% (active); in assay [6], 72.9%. For the same molecule, the growth was -17% (active) in [7], -86.6% (active) in [8] and 37.8% in assay [9].
